The list is not random: actives were taken first. Their share in the collection is about 2.8%.
GLP1R inv ag – GLP-1 receptor (human) inverse agonism; HEK293 GLP-1R CRE-luciferase, luminescence, 24 h; GLP-1R form is constitutively active; Potency, µM (top dose mostly 38.3 µM), for the others: at the highest dose activity change, negative = inhibition, hits mostly inhibitors; actives 1.6% (n = 410,000); also: % is scaled to controls: 0 for no effect and ±100 for the full control effect; nearly all actives have a fitted effect of over 55% in size
Target sequence (P43220 whole entry, looked up): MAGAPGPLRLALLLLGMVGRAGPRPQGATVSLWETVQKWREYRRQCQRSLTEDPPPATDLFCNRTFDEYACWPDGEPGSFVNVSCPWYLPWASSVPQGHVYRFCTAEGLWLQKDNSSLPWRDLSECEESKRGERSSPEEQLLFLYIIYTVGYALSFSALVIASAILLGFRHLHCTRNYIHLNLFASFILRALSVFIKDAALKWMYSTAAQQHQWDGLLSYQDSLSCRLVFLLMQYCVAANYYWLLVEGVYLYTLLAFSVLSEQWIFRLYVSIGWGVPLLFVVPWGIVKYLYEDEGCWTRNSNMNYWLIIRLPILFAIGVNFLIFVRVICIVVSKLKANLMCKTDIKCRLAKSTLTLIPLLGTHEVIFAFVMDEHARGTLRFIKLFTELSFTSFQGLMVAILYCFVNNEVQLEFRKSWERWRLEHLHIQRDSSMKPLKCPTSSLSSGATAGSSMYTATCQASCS
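Using stably transfected HEK293 (constitutively active GLP-1R, cAMP-luciferase reporter), compounds were incubated 24 hr and luciferase measured by luminescence.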
Mito fusion yeast – blocks mitochondrial division or promotes mitochondrial fusion | S. cerevisiae fusion-defective mutant growth rescue, CellTiterGlo 48 h | Potency, µM (doses to about 46.1 µM), inactives show at the highest dose growth rescue (activation), usual class: activators | actives 0.23% (n = 320,000); also: % of control where 0% means no effect; nearly all actives have a fitted effect of over 45% in size
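Temperature-sensitive fusion-defective S. cerevisiae (e.g. fzo1-1, mgm1-5) were grown with compound in YPEG medium (3% ethanol, 3% glycerol) for 48 hours at 37C. Growth rescue was measured as viability by CellTiterGlo luminescence after 10 minutes at ambient.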
GLP-1R agonist – GLP-1 receptor (human) agonism. P43220. HEK293 GLP-1R CRE-luciferase, luminescence, 4-6 h; cells express a hypersensitive GLP-1R form. Potency, µM (top dose mostly 45.6 µM), for inactives: at the highest dose activation, most hits filed as activators. actives 0.007% (n = 380,000); also: % of control where 0% means no effect
GLP1R cytotox – cytotoxic in the GLP-1 receptor inverse agonist counter-screen | HEK293 cAMP-luciferase reporter cells, luminescence, 24 h | Potency, µM (doses to about 38.3 µM), inactives show at the top dose activity change, negative = inhibition, most hits filed as inhibitors | actives 0.13% (n = 410,000);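 also: loss of luciferase light is scored as toxicity; % is scaled to controls: 0 for no effect and ±100 for the full control effect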
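1536-well qHTS counterscreen of the MLSMR; 200 cells/uL, 12 h pre-incubation, 23 nL cpd, 24 h at 37 deg C 5% CO2, luciferase detection reagent, 12 min RT, luminescence. Inhibition = undesired.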
BRCA1 expr up – increases BRCA1 expression; MCF7-BRCA1-FFLuc reporter, luminescence, 48 h; response scale: scaled: vehicle 0%, 10 µM genistein 100%; Potency, µM (titrated, usually from 46.1 µM), for inactives: top-dose activation, most hits filed as activators; actives 1.1% (n = 380,000); AID 624202; also: nearly all actives have a fitted effect of over 80% in size
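Luminescence from a BRCA1-driven firefly luciferase in MCF7 cells was read after 48 h compound exposure at 37 C. Data normalized against DMSO and a 10microM genistein activation control, then curve-fitted across the titration.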
* marks the source's active call; other numbers are inactive results; ? = inconclusive; . = no result given; ! = not confirmed by another sample; [ ] = dose if it differs, or a comment. Calls follow the shape of the dose curve; as a rule, active = well fitted curve in the direction sought with a large enough effect; inconclusive = small, poorly fitted or top-dose-only effect, or another doubt; inactive = no such curve, though single readings can be large; an effect the other way counts as inactive or inconclusive. Potency is read from the fitted curve at half-maximal effect.

SMILES	GLP1R inv ag	Mito fusion yeast	GLP-1R agonist	GLP1R cytotox	BRCA1 expr up
CCOC(=O)c1c(SCc2ccccc2)n[nH]c1N	60%	2%	7%	5%	6%
O=C(Nc1ccccc1Oc1ccccc1)c1cc([N+](=O)[O-])ccc1Cl	4.5µM*	?	12%	4%	-73%
CCCN(CC1CC1)C(=O)CCc1nnc(CCc2c[nH]c3ccccc23)o1	?	-4%	0%	-6%	19%
Cc1ccc(NC(=O)Cn2nc(C(F)(F)F)c3c2CCCC3)cc1C	?	.	1%	-2%	-3%
COC1=C(OC)C(=O)C(CCCCCCCCCCO)=C(C)C1=O	.	1%	-5%	.	.
COc1ccc(S(=O)(=O)N2CCCc3ccccc32)cc1[N+](=O)[O-]	11µM*	4%	22%	-13%	-46%
O=C(O)CCNC(=O)c1ccccc1	-1%	-2%	2%	-6%	5%
Cc1ccc(NC(=O)NC2CCCc3ccccc32)cc1 (configuration not stated)	?	-5%	4%	-6%	10%
COc1ccc2[nH]c(-c3ccccc3)cc2c1	1%	-21%	10%	2%	3.5µM*
CCCCNc1c(-c2ccc(-c3cccc(Cl)c3)cc2)nc2ccccn12	?	-9%	6%	30%	8.9µM*
O=C(c1cccs1)N(CCN1CCCCC1)CC1CCCN(C2CCCC2)C1 (configuration not stated)	?	1%	15%	?	81%
Cc1ccccc1CCNC(=O)c1ccc(NC(=O)N2CC(C)Sc3ccccc32)cc1 (configuration not stated)	?	.	.	-5%	.
O=C(Nc1ccc(-c2csc(-c3ccccc3)n2)cc1)c1ccccc1Cl	?	0%	0%	?	-64%
Clc1ccc2c(c1)c1ccccc1n2CN1CCOCC1	?	-12%	3%	7%	0%
CCCCn1c(CNC(=O)C23CC4CC(CC(C4)C2)C3)nnc1SCC(=O)Nc1nnc(C)s1	10%	-2%	-3%	-15%	-2%
O=C(c1cccs1)c1cn(CC(=O)N2CCc3ccccc3C2)c2ccccc12	?	-2%	2%	-3%	-17%
COc1ccc(C2=NN(c3ccccc3)C(c3ccc(OC)c(OC)c3)C2)cc1 (configuration not stated)	-7%	1%	1%	17%	10µM*
O=C(COc1cccnc1[N+](=O)[O-])Nc1ncc(Cl)cc1Cl	21%	4%	7%	3%	23%
Cc1ccccc1N1C(=O)c2ccccc2N2C(=O)c3ccccc3C12 (configuration not stated)	6%	14µM*	-5%	-20%	-26%
O=C(CSCc1ccccc1)N/N=C/c1ccccc1OCc1ccccc1	29%	8%	8%	2%	0%
O=C(NCc1cccs1)c1cccc2c(-c3ccc(F)c(F)c3)coc12	?	.	23%	2%	?
COc1ccc(-c2nc(N3CCCCCC3)sc2C(=O)c2ccccc2)cc1	2µM*	12%	5%	29%	-37%
CC(C)(C)C1=NN(C(=O)c2ccccc2)C(O)(C(C)(C)C)C1 (configuration not stated)	?	-1%	6%	-7%	15%
Cc1cccc(NC(=O)c2cc(-c3cc(C)c(C)cc3O)n[nH]2)c1	41%	-2%	8%	5%	?
Cc1ccc(-c2cc3ncc(C#N)c(N)n3n2)cc1	5%	2%	3%	0%	8.9µM*
SMILES	GLP1R inv ag	Mito fusion yeast	GLP-1R agonist	GLP1R cytotox	BRCA1 expr up
O=C(Nc1ccc2c(c1)oc1ccccc12)N1CCOCC1	?	3%	0%	-15%	6.3µM*
Nc1nc(SC2c3cccc4cccc(c34)C2NS(=O)(=O)c2ccccc2)n[nH]1 (configuration not stated)	0%	-15%	-4%	-12%	-22%
CCCCNC(=O)CCC(=O)Nc1ccc2nc(N3CCOCC3)cc(C)c2c1	0%	3%	1%	4%	4µM*
CC1CCC(NC(=O)c2ccc3c(c2)OCO3)CC1 (configuration not stated)	4µM*	1%	0%	-2%	-10%
Cc1coc2cc3oc(=O)c(CCC(=O)NC4CC4)c(C)c3cc12	5%	7%	11%	-5%	?
Clc1cccc(-n2cc(-c3ccccc3)c3c(NC4CCCC4)ncnc32)c1	-1%	.	.	1%	.
CCCCCCCNC1=CC(=O)CC(c2ccccc2)C1 (configuration not stated)	11µM*	8%	7%	-26%	-10%
COc1ccc(NC(=S)NC(NC(=O)c2ccc(Cl)cc2Cl)C(Cl)(Cl)Cl)c([N+](=O)[O-])c1 (configuration not stated)	10µM*	16%	-1%	?	-48%
Clc1ccccc1CSc1cc2c(nn1)-c1ccccc1CC2	10µM*	4%	-4%	2%	4µM*
Cc1cc(C)c(S(=O)(=O)Nc2cnc3ccccc3c2)c(C)c1	?	24%	9%	-10%	-44%
O=C(NNC(=O)c1ccccc1F)c1cccs1	18%	2%	1%	6%	5.6µM*
CCOC(=O)[C@]12CCC=C1N(Cc1ccc(Cl)cc1Cl)C(=O)[C@H](CC(=O)NCc1cccc(C(F)(F)F)c1)C2	11µM*	.	-1%	-4%	-28%
Cc1ccc(OCC(=O)N2CCc3ccccc3C2)c(Br)c1	?	18%	22%	2%	13µM*
OC(c1ccc(Cl)cc1)c1ncc(-c2ccccc2Cl)[nH]1 (configuration not stated)	-25%	.	10%	2%	6%
CCSC(=O)CCCCCCCCCCCO	5%	0%	-2%	15%	24%
CCN(CC)C(=O)CSC(=Nc1ccccc1F)NC#N	62%	-6%	8%	1%	11µM*
O=C(NCc1ccco1)c1cc(-c2cccc(Cl)c2)on1	0%	-5%	-9%	?	?
Cc1c(C(=O)N2CCc3ccccc3C2)oc2ccc(Br)cc12	?	?	0%	22%	80%
O=C(CSCc1ccc(Cl)cc1)NCc1ccc2c(c1)OCO2	8.9µM*	16%	-7%	-3%	11%
COc1ccc(Cc2nnc(-c3ccccc3)o2)cc1	-4%	27%	27%	-17%	13µM*
CCC(=O)N1N=C(c2cccs2)CC1c1ccc(OC)cc1 (configuration not stated)	-5%	3%	20%	1%	21%
CC(C)(Oc1ccc(Cl)cc1)C(=O)N1CCN(c2ccccn2)CC1	?	14µM*	-5%	-14%	-30%
O=C(Nc1ccc2nccnc2c1)c1cnccn1	35%	1%	-4%	0%	11µM*
O=C(NCc1ccccc1)c1cccc(COc2ccc(Cl)cc2)c1	?	8%	-2%	13%	-38%
O=C(NCc1ccccc1)C(CCc1ccccc1)n1c(=O)c(-c2cc3ccccc3[nH]2)nc2ccccc21 (configuration not stated)	5.6µM*	.	.	455%	.
O=C(NNc1ccccc1Br)C(O)(c1cccc(C(F)(F)F)c1)c1cccc(C(F)(F)F)c1	3.2µM*	-21%	-32%	?	-87%

Assay outcomes: PubChem, National Center for Advancing Translational Sciences (NCATS)
